# Screening data from PubChem BioAssay.
# Tau fibril ThT – qHTS for Inhibitors of Tau Fibril Formation, Thioflavin T Binding | Microtubule-associated protein tau (Homo sapiens), P10636 | recombinant tau K18 P301L, heparin-induced fibrillization, ThT fluorescence | Potency, µM (titrated, usually from 57.4 µM), for the others: at the highest dose activity, negative = inhibition, hits mostly inhibitors | 270,000 tested, 2.1% active | AID 1460, 2008; further: potency means the concentration at half of the fitted maximal effect; nearly all actives have a fitted effect of over 55% in size
# Target sequence (P10636 561-689 P618L limits assumed): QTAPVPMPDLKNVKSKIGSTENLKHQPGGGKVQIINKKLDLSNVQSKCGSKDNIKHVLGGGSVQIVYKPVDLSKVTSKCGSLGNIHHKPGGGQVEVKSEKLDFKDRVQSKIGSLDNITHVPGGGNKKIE
#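 Heparin-induced fibrillization of the P301L-mutant K18 repeat-domain fragment of human tau was followed by ThT binding in quantitative high-throughput format.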
# USP1 inh – Inhibitors of USP1/UAF1: Primary Screen; recombinant USP1/UAF1, Ub-Rhodamine cleavage fluorescence; Potency, µM (top dose mostly 57.1 µM), for inactives: at the highest dose activity change, negative = inhibition, usual class: inhibitors; 390,000 tested, 0.23% active; AID 743255, 2014; further: potency means the concentration at half of the fitted maximal effect; nearly all actives have a fitted effect of over 60% in size
#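 1 nM enzyme complex + cpd, 15 min RT; start with Ub-Rho 150nM final; kinetic fluorescence ex 480/em 540, 6 reads q60 s. Buffer 50mM HEPES pH 7.8, 0.5mM EDTA, 0.1 mg/ml BSA, 1mM TCEP, 0.01% Tween-20.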
# Tau FP inhib – qHTS for Inhibitors of Tau Fibril Formation, Fluorescence Polarization; Potency, µM (series often up to 57.7 µM), for the others: top-dose activity, negative = inhibition, most hits filed as inhibitors; 280,000 tested, 0.39% active; Microtubule-associated protein tau (Homo sapiens), P10636; K18 P301L tau heparin fibrillization, Alexa594 FP, 6 h; further: potency means the concentration at half of the fitted maximal effect; nearly all actives have a fitted effect of over 55% in size
#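 Steps: dispense K18 P301L tau (15 uM plus 0.24 uM Alexa 594 tracer, final) in pH 7 sodium acetate; add compound; add heparin (20 uM final); incubate 6 hr, 37 C; add ThT (30 uM final); after 1 hr ambient, read FP.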
# Tau fluor counter – Counterscreen qHTS for Inhibitors of Tau Fibril Formation, Fluorescence Polarization; Potency, µM (top dose mostly 57.7 µM), without a hit: at the highest dose activity change, negative = decrease; 280,000 tested, 0.93% active; tau K18 P301L Alexa594 fluorescence, heparin fibrillization; AID 1463, 2008; further: potency means the concentration at half of the fitted maximal effect; nearly all actives have a fitted effect of over 55% in size
#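 Human tau K18 P301L (15 uM unlabeled, 0.24 uM Alexa 594-labeled) in 100 mM sodium acetate pH 7 with 20 uM heparin, 6 hr at 37 C. ThT 30 uM added, 1 hr ambient; Alexa 594 FP and total fluorescence read at 555/632 nm.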
# FBPA coupling cs – qHTS Assay for Inhibitors of Fructose-1,6-bisphosphate Aldolase from Giardia Lamblia: Coupling assay counterscreen; coupling enzyme system counterscreen, AmpLite Red fluorescence; activity change, negative = inhibition, % at 58.2 µM, hits read low; 290,000 tested, 0.67% active; in the data active means activity change below about -30%
#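 Final compound at 57.5 uM, incubated 10 min at RT with coupling enzyme reagent (glyceraldehyde-3-phosphate), then 20 min with substrate and AmpLite Red detection. Fluorescence read at 525/598 nm; tests interference with the coupling assay, not aldolase inhibition.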
# Active calls of the source: *; ? = inconclusive; nt = no result shown; [ ] = dose if it differs, or a comment. Most compounds without a hit are left out; they make up all but 2.3% or so of the library. Unless noted, the call rests on the fitted dose curve; in most records, active means well fitted curve in the direction sought with a large enough effect; inconclusive means small, poorly fitted or top-dose-only effect, or another doubt; inactive means no such curve, though single readings can be large; an effect the other way counts as inactive or inconclusive. On the % scale 0 is the no-effect control and ±100 the full control effect.
SMILES,Tau fibril ThT,USP1 inh,Tau FP inhib,Tau fluor counter,FBPA coupling cs
CN(C)c1ccc(/C=N/NC(=O)CCc2c[nH]c3ccccc23)cc1,8.9µM*,-12%,6%,?,-1
CCC(C)OC(=O)/C(C#N)=C\c1ccc(-c2ccccc2Cl)o1 (centres undefined),?,72%,-3%,-8%,nt
CCNC1=C(Cl)C(=O)c2ccccc2C1=O,18µM*,?,-4%,?,-33*
Cc1ccc(NC(=O)CSc2nc3ccc(Br)cc3[nH]2)c(C)c1,9%,-17%,22µM*,?,nt
OCCC1CN(Cc2c(O)ccc3ccccc23)CCN1CCc1ccccc1 (centres undefined),?,-23%,-2%,?,-38*
CC(C)(C)CC(=O)Nc1ccc(S(=O)(=O)N2CCCC2)cc1,-8%,-16%,0%,-12%,2
COc1ccc2c(c1)C(=O)N(c1ccc(C)cc1C)C(=O)C2,-12%,?,-2%,-6%,0
Cc1ccc(NC(=S)NCCc2c[nH]c3ccccc23)cc1,?,-30%,?,?,0
Cc1cc([N+](=O)[O-])c2c(c1C)C1C=CCC1C(c1ccccn1)N2 (centres undefined),16µM*,nt,?,?,-16
Cc1ccc(NC2=C(Cl)C(=O)OC2NC(=O)c2ccccc2)cc1 (centres undefined),-7%,-7%,2%,-3%,3
Clc1ccc(/C=N/Nc2nc(Cl)nc3ccccc23)cc1,?,-17%,8%,?,0
COc1cccc(NC(=O)Cn2c(=O)n(-c3ccc(Cl)cc3)c(=O)c3sc4ccccc4c32)c1,11%,-18%,?,-17%,nt
CCOCc1nc(N)nc(N)c1-c1cccc(Cl)c1,nt,-24%,nt,nt,nt
COc1ccc(-c2[nH]c(-c3ccccc3)nc2SCC(=O)Nc2ccc3c(c2)OCO3)cc1,?,-21%,5%,13µM*[quencher],nt
COc1cc2c(C#N)c(N3CCOCC3)nc(N)c2c(N)n1,?,3%,-14%,-16%,-52*
CCC1=Nc2cc(C(=O)N3CCC(C)CC3)ccc2Sc2ccc(C)cc21,-16%,-23%,-5%,-5%,nt
CCOC(=O)c1cnc2ccc(C)cc2c1Nc1ccc(N2CCOCC2)cc1,28µM*,-17%,?,?,-1
Cc1[nH]c2ccccc2c1SCCN,nt,-16%,nt,nt,nt
Cc1ccc(NC(=O)Cc2ccsc2)cc1S(=O)(=O)N1CCOCC1,nt,-6%,nt,nt,nt
Cc1cc(NC(=O)Nc2ccc(N(C)C)cc2)c2cc(F)cc(F)c2n1,?,nt,-6%,7.9µM*[quencher],-1
Cc1ccc(-n2ncc3c(Nc4cccc(Cl)c4)ncnc32)c(C)c1,3%,-15%,25µM*,?,nt
N#C/C(=C\c1ccc(O)c(O)c1)C(=O)NCCc1ccccc1,?,-29%,12%,?,nt
COc1ccc(-c2cc(-c3ccc(F)cc3)nc3c2COc2ccc(F)cc2-3)cc1,-7%,-18%,?,?,nt
CCCCN(CC)c1nc(N)c2c(N)nc(OCC)cc2c1C#N,?,?,12%,16µM*[quencher],-48*
Cc1ccc(N2C(=O)C(Cl)=C(N3CCOCC3)C2=O)cc1Cl,14µM*,-4%,22µM*,?,1
SMILES,Tau fibril ThT,USP1 inh,Tau FP inhib,Tau fluor counter,FBPA coupling cs
CC1=NN(c2ccc(C(=O)O)c(N)c2)C(=O)C1,?,-13%,?,-29%,-37*
CCCNc1c(F)c(F)c2c(C)c3ccccc3nc2c1F,14µM*,?,6%,-23%,-16
Cn1ncc(N=Cc2ccccc2)c1C(N)=O,-12%,-18%,-5%,-9%,-8
Cc1ccc(C)n1-c1ccc(N2CCOCC2)nc1,13µM*,-10%,-13%,-29%,-28
CCc1cccc(C)c1NC(=O)Cn1ccn(Cc2ccc(Cl)cc2)c(=O)c1=O,-13%,19%,4%,-1%,nt
CC(C)OC(=O)c1c2c(n3ccccc13)C(=O)c1ccccc1C2=O,11µM*,28µM*,-1%,?,-12
O=C(NCc1cc(C(F)(F)F)ccc1Cl)c1cccc2c1C(=O)c1ccc(N3CCCCC3)cc1S2(=O)=O,nt,20µM*,nt,nt,nt
CCn1nc(C)cc1C(=O)NC1CC(C)(C)Cc2c1cnn2-c1cccc(F)c1 (centres undefined),nt,-16%,nt,nt,0
COc1cc(Nc2nc3c(S(=O)(=O)c4cccc(Cl)c4)nnn3c3ccsc23)cc(OC)c1,8%,-24%,-12%,-9%,nt
C=CCSc1nc2ccccc2n1C(=O)/C=C/c1ccc(OC)c(OC)c1,14µM*,-4%,?,-20%,0
Oc1ccc(N=C/C=C/c2ccc(Br)cc2)cc1-c1nc2ccccc2s1,11µM*,nt,-23%,?,-11
CCCCCCCCCCCC1=C(O)C(=O)C=C(O)C1=O,10µM*,?,20µM*,11µM*[quencher],15
CNC(=O)c1ccc(-c2sc3nc(N4CCOCC4)c4c(c3c2N)CCCC4)o1,16µM*,-21%,20%,14µM*[quencher],2
O=C(Nc1ccccc1C(=O)OCC(=O)c1c[nH]c2ccccc12)c1ccco1,-8%,-15%,?,?,3
COC(=O)CCN(c1ccccc1)S(=O)(=O)c1cc(-c2cc(C)no2)ccc1OC,4%,-10%,-2%,-18%,2
O=C(/C=C/c1ccco1)NC(=S)Nc1ccccc1N1CCCC1,4%,?,3%,5%,-12
CC(=O)c1cc2ccccc2oc1=O,nt,-18%,nt,nt,2
CCC1CN(C(=O)NCc2ccc(F)cc2)c2cc(C)ccc2O1 (centres undefined),4%,-15%,?,?,2
Cc1cc(C)c2nc(N(Cc3cccnc3)C(=O)Cc3ccccc3)sc2c1,-12%,-6%,2%,-13%,nt
COC(=O)c1ccc(C(NC(=O)OCc2ccccc2)/C(=C/[C@@H](C)C(=O)NCc2ccc(S(C)(=O)=O)cc2)c2cccnc2)cc1 (some centres undefined),2%,nt,0%,-1%,0
CC1=CC(=C(C#N)c2nc3ccccc3s2)C=C(C)N1CC1CCCO1 (centres undefined),?,?,?,7.9µM*[quencher],-11
